Structures are written as SMILES. Active and inactive are the calls of the source. How the source made its calls: active means hit-call score of the fitted dose curve at least 0.9, where 1 is the maximum; inactive means score below 0.9.

Experiment [1] has as its target Paired box protein Pax-6 (Homo sapiens) (UniProt P26367). Kind of experiment: ATG_Pax6_CIS: Attagene CIS-FACTORIAL HepG2 Assay for human Paired Box 6 (PAX6) (AID 2282956). The following applies: HepG2 CIS-FACTORIAL PAX6 reporter transcription, RNA readout; actives raise or lower the signal. In short, it runs like this:
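Transient MRTU transfection of HepG2 → compound exposure 24 h → TriZol RNA, oligo(dT) RT → PCR, 6-FAM primer extension, HpaI cut → capillary electrophoresis; activity fitted both directions against DMSO.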

Experiment [2] can be described thus: ATG_PXRE_CIS: Attagene CIS-FACTORIAL HepG2 Assay for human Pregnane X Receptor Element (PXRE) (AID 2282957). The following applies: HepG2 Attagene CIS-FACTORIAL PXRE reporter, mRNA; actives raise or lower the signal. In short, it runs like this: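 Transfect HepG2 with MRTUs (cis promoter elements); dose chemical, incubate 24 h; isolate RNA, RT with oligo(dT), PCR, 6-FAM label, HpaI cut, CE. Gain/loss fit vs DMSO.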

Experiment [3] is described as follows: ATG_Sox_CIS: Attagene CIS-FACTORIAL HepG2 Assay for human SRY-box transcription factor (SOX) (AID 2282960). The following applies: HepG2 Attagene cis-factorial SOX reporter, mRNA; actives raise or lower the signal. The procedure, abridged:
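Transient MRTU transfection of HepG2; 24 h compound incubation; TriZol RNA, oligo(dT) RT, PCR, 6-FAM primer extension, HpaI cut, CE. Bidirectional fit, DMSO = baseline.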

The target of experiment [4] is Transcription factor Sp1 (Homo sapiens) (UniProt P08047). In words: ATG_Sp1_CIS: Attagene CIS-FACTORIAL HepG2 Assay for human Specificity Protein 1 (Sp1) (AID 2282961). The following applies: HepG2 Sp1 cis-reporter transcription, actives raise or lower the signal. The procedure, abridged:
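Endogenous Sp1 activity was gauged in human liver HepG2 cells bearing transfected reporter units under a cis-regulating promoter. After 24 h dosing, reporter mRNA was quantified by RT-PCR with capillary electrophoresis, and activity fitted bidirectionally versus DMSO.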

Experiment [5] is described as follows: ATG_SREBP_CIS: Attagene CIS-FACTORIAL HepG2 Assay for human Sterol Regulatory Element Binding (SREBP) (AID 2282962). Particulars: HepG2 Attagene cis-factorial SREBP reporter, mRNA; actives raise or lower the signal. In short, it runs like this:
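Transfected HepG2 (cis-regulated reporter library, endogenous TFs) → compound 24 h → total RNA → oligo(dT) RT → reporter-specific PCR → FAM primer extension, HpaI cut → CE fluorescence. Fit bidirectional vs DMSO.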

Experiment [6] deals with Signal transducer and activator of transcription 3 (Homo sapiens) (UniProt P40763). Kind of experiment: ATG_STAT3_CIS: Attagene CIS-FACTORIAL HepG2 Assay for human Signal Transducer and Activator of Transcription 3 (STAT3) (AID 2282963). Particulars: HepG2, Attagene cis-factorial STAT3 reporter transcription; actives raise or lower the signal. The procedure, abridged: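 Endogenous STAT3-responsive cis-element activity was read in transiently transfected HepG2 cells after 24 h treatment. Reporter transcripts were quantified via RT-PCR and capillary electrophoresis, with DMSO as negative control and bidirectional curve fitting.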

Experiment [7] in a line: ATG_TA_CIS: Attagene CIS-FACTORIAL HepG2 Assay for human TA Basal Promoter (AID 2282964). The following applies: HepG2 Attagene CIS-factorial TA basal promoter reporter; actives raise or lower the signal. The procedure, abridged:
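Fluorescence from labelled RT-PCR reporter fragments, separated by capillary electrophoresis, gives the signal. Cells: HepG2 transiently carrying multiple reporter units, 24 h chemical dosing. Gain or loss relative to DMSO.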

Experiment [8] can be described thus: ATG_TCF_b_cat_CIS: Attagene CIS-FACTORIAL HepG2 Assay for human T-Cell-Factor with beta-catenin (TCF/b-cat) (AID 2282965). Particulars: HepG2 TCF/beta-catenin cis-reporter transcription, actives raise or lower the signal. The procedure, abridged: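 Measured: reporter mRNA in HepG2 transiently transfected with cis-promoter reporter units, 24 h after chemical addition. Fitting was bidirectional, DMSO as negative control.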

The nature of experiment [9]: ATG_PPRE_CIS: Attagene CIS-FACTORIAL HepG2 Assay for human Peroxisome Proliferator-activated Response Element (PPRE) (AID 2282958). The following applies: HepG2 PPRE cis-element reporter, Attagene transcription factor profiling; actives raise or lower the signal. The procedure, abridged:
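Cells are first transfected transiently with the multiplexed reporter library, then dosed for 24 h. Total RNA is reverse-transcribed, amplified, fluorescently end-labeled and HpaI-cut before capillary electrophoresis; activity is fitted bidirectionally against DMSO controls.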

The nature of experiment [10]: ATG_RORE_CIS: Attagene CIS-FACTORIAL HepG2 Assay for human RAR-related Orphan Receptor Element (RORE) (AID 2282959). The following applies: HepG2 Attagene cis-factorial RORE reporter, mRNA; actives raise or lower the signal. In short, it runs like this: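 Cells were HepG2 carrying transfected cis-regulated reporter constructs, dosed for 24 hours. Total RNA was reverse-transcribed and reporter cDNA amplified, fluorescently labeled and sized by capillary electrophoresis. Activity was fitted bidirectionally relative to DMSO.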

Chain of Paired box protein Pax-6 (Homo sapiens) (P26367 whole entry, looked up): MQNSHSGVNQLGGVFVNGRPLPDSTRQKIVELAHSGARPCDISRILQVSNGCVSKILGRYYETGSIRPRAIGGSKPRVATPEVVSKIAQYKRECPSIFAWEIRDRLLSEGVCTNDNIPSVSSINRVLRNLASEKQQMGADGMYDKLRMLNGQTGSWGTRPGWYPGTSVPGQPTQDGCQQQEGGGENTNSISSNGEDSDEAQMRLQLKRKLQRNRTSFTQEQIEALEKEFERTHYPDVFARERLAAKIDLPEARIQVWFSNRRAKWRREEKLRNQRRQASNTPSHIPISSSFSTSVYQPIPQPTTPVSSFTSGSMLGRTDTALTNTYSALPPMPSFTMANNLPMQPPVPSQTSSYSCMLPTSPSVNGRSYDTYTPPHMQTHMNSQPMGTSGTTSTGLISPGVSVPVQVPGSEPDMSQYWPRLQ
Chain of Signal transducer and activator of transcription 3 (Homo sapiens) (P40763 whole entry, looked up): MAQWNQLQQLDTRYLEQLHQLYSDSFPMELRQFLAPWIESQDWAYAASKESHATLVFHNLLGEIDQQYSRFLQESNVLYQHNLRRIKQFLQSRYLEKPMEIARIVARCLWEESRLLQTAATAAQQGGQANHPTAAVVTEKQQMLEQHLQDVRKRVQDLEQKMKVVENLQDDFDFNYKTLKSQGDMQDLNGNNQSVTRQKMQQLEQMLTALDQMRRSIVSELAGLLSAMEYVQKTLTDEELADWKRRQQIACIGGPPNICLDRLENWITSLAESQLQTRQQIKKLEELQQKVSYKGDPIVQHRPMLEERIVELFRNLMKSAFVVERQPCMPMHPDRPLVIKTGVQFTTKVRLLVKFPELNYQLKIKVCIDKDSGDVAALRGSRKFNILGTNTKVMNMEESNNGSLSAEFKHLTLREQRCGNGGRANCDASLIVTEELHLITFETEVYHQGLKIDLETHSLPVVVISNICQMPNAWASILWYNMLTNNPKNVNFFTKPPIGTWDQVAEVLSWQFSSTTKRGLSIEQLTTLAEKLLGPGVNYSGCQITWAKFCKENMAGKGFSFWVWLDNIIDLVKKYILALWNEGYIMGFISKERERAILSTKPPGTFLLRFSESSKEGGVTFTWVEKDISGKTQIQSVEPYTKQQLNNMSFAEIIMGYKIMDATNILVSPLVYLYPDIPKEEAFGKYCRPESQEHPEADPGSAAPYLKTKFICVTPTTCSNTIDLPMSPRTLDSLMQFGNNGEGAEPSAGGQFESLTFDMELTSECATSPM
Chain of Transcription factor Sp1 (Homo sapiens) (P08047 whole entry, looked up): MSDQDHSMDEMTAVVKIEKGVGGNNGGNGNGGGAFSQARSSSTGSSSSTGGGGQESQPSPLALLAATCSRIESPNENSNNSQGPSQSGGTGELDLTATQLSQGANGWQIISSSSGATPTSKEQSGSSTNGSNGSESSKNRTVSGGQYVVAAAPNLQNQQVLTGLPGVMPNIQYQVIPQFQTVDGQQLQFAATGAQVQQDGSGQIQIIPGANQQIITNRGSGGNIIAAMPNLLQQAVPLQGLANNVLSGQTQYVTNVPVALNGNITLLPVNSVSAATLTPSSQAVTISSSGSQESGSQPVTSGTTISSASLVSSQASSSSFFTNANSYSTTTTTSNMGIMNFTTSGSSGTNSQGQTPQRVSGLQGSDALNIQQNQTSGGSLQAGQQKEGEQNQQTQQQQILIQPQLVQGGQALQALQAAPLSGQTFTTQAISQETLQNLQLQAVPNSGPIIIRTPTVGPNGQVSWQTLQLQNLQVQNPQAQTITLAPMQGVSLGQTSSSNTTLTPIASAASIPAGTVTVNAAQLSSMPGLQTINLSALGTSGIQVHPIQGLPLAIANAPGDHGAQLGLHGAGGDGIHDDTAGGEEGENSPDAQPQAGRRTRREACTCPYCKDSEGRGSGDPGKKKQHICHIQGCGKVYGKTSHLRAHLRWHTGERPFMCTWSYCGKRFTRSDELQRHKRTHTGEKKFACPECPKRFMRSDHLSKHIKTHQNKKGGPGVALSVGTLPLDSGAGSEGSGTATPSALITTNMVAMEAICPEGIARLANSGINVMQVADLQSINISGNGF

As usually defined, the AC50 is the concentration giving half of the maximal activity seen. As for `CC(C=O)Cc1ccc(C(C)C)cc1` (centres undefined), the call in [1], in [3], in [4], in [5], in experiment [6] and in experiment [7] was inactive. For the same compound, in experiment [8], the outcome was inactive. The AC50 in [2] is 24 µM (active).

Turning to `O=S(=O)(O)c1cccc2c(S(=O)(=O)O)cccc12`, the outcome in experiment [1], in [2], in experiment [3], in [4], in experiment [5] and in experiment [6] was inactive. In addition, the call in experiment [7] and in experiment [8] was inactive.

As to `O=S(=O)(O)NC1CCCCC1`, the compound was called inactive in experiment [1], in [2], in [3], in experiment [4], in [5] and in [6]. Also, the call in [8] was inactive.

For the compound `C=C(C)C1CCC(C)CC1O` (centres undefined), the compound was called inactive in experiment [1], in [2], in experiment [3], in experiment [4], in experiment [5] and in experiment [6]. The compound was classed as inactive in experiment [7] and in experiment [8].

In the case of `CC(=O)c1c(C)cc(C(C)(C)C)cc1C`, the concentration at half-maximal activity (AC50) in [2] was 27.1 µM (active). Further, the outcome in experiment [9], in experiment [10], in [3], in [4], in [5] and in experiment [6] was inactive. Besides, the call in experiment [7] and in experiment [8] was inactive.

As for `CC1=CCC2C(C1)C2(C)C` (centres undefined), the compound was classed as inactive in experiment [1], in [9], in [10], in experiment [3], in experiment [4] and in [5]. The result in experiment [6], in [7] and in [8] was inactive.

In the case of `NCCNCCN`, the result in experiment [1], in [2], in experiment [3], in [4], in experiment [5] and in [8] was inactive.

In the case of `CC1CCC(C(C)CS)CC1S` (centres undefined), the result in [1], in [9], in [10], in experiment [5], in [6] and in experiment [7] was inactive. The AC50 in experiment [3] was 52.9 µM (active); in [4], 52.1 µM (active); in experiment [8], 49.4 µM (active).

As for `CC(O)C(C)O` (centres undefined), the compound was called inactive in experiment [1], in [9], in experiment [10], in [3], in experiment [4] and in experiment [5]. Also, the result in experiment [6] and in experiment [8] was inactive.

Turning to `CC1=CCC(O)(C(C)C)CC1` (centres undefined), the compound was classed as inactive in experiment [1], in experiment [9], in experiment [10], in experiment [3], in experiment [4] and in [5]. For the same compound, the compound was classed as inactive in experiment [6] and in [8].

On to `OCc1cccnc1`, for which the compound was called inactive in experiment [1], in experiment [3], in experiment [4], in experiment [5], in experiment [6] and in experiment [8].

For the compound `c1ccc2c(c1)c1cccc3ccc4cccc2c4c31`, the call in experiment [1], in experiment [10], in experiment [3], in experiment [5], in [6] and in experiment [7] was inactive. Moreover, the compound was called inactive in experiment [8].

Regarding `O=C(O)CCCCC1CCSS1` (centres undefined), the call in experiment [1], in experiment [10], in experiment [3], in experiment [4], in experiment [5] and in [7] was inactive. Besides, the compound was called inactive in [8].

`CCCc1ccccc1O`: the call in [1], in experiment [10], in experiment [3], in experiment [4], in [5] and in [7] was inactive. Further, the call in experiment [8] was inactive.

In the case of `COC(=O)c1ccc(C)cc1`, the result in experiment [1], in experiment [10], in experiment [3], in experiment [4], in [5] and in experiment [7] was inactive. For the same compound, in experiment [8], the outcome was inactive.

As for `Cc1ccc(C=O)s1`, the compound was called inactive in [1], in experiment [9], in experiment [3], in [4], in experiment [5] and in experiment [6]. Besides, the call in experiment [7] and in experiment [8] was inactive.

In the case of `CCCC(=O)C(C)=O`, the result in [1], in experiment [10], in experiment [3], in experiment [4], in [5] and in [6] was inactive. Moreover, the compound was classed as inactive in [7] and in [8].

Regarding `CSc1nc(NC2CC2)nc(NC(C)(C)C)n1`, the compound was classed as inactive in [1], in experiment [10], in [3], in [4], in experiment [5] and in experiment [6]. The result in experiment [7] was inactive. Also, the AC50 in [9] is 100 µM (active); in [8] it was 51.7 µM (active).
